Test [1] relates to Plasmodium falciparum Sir2 (PF13_0152, Sir2A). The experiment in a line: Plasmodium falciparum Sir2A binding compounds – biochemical, small-molecule microarray, 635 nm fluorescence, primary screen (AID 1098).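 Note: score merges spot fluorescence intensity with its signal-to-noise ratio.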 The following applies: fluorescence 635 nm, higher = more signal.
Test [2] in a line: probe aDKK1 binding to arrayed compounds – biochemical, biotinylated probe, 635/667 nm fluorescence, primary screen (AID 1099).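 Note: score merges 667nm spot fluorescence with signal to noise across triplicate slides; reference of the scale not given here.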 As to conditions: small-molecule microarray, higher = more signal.
Test [3] in a line: probe aCHRDL2 binding to arrayed compounds – biochemical, biotinylated probe, 635/667 nm fluorescence, primary screen (AID 1100). The following applies: small-molecule microarray, higher = more signal.
The nature of test [4]: change in splice reporter luminescence, either direction, cell-based, HEK293, spliceosome inhibition project, primary screen (AID 1101).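 Note: HEK293 cells carrying a splicing-competent luciferase reporter gene; test concentration not given here.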 As to conditions: HEK293 splicing luciferase reporter, 24 h, higher = more signal, called active from +8 up or from −8 down. On the technique in general: A reporter such as luciferase makes a cellular process visible.
In test [5] the target is Fibroblast growth factor 10 (Homo sapiens) (UniProt O15520). Description: compounds binding fibroblast growth factor 10 – biochemical, small-molecule microarray, 635 nm fluorescence, primary screen (AID 1102). The following applies: FGF10 binding, fluorescence 635 nm, higher = more signal.
In test [6] the test system is glycogen synthase kinase-3 (GSK3A per assay name; protocol says GSK3B). Description: compounds binding glycogen synthase kinase-3 – biochemical, small-molecule microarray, 635 nm fluorescence, GSK3A, primary screen (AID 1103). Note: the record names both GSK3A and GSK3B. The following applies: fluorescence 635 nm, higher = more signal.
The target of test [7] is Epidermal growth factor receptor (Homo sapiens) (UniProt P00533). Description: compounds binding epidermal growth factor receptor – biochemical, small-molecule microarray, 635 nm fluorescence, primary screen (AID 1104).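 Note: score merges 667 nm emission intensity with spot signal to noise over triplicate slides.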 The following applies: EGFR binding, higher = more signal.
The target of test [8] is Follistatin-related protein 3 (Homo sapiens) (UniProt O95633). The experiment in a line: compounds binding follistatin-related protein 3 – biochemical, small-molecule microarray, 635 nm fluorescence, primary screen (AID 1105).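 Note: score merges emission near 667 nm and signal to noise per printed spot across three slides.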 As to conditions: FSTL3 binding, higher = more signal.
Test [9] addresses Dickkopf-related protein 1 (Homo sapiens) (UniProt O94907). Description: small molecules binding DKK1 protein – biochemical, small-molecule microarray, 635 nm fluorescence scan, primary screen (AID 1106).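 Note: score merges emission near 667 nm with signal to noise over three replicate slides.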 The following applies: higher = more signal.
In test [10] the test system is Inhibin beta A chain (activin A). Description: small molecules binding activin A – biochemical, small-molecule microarray, 635 nm fluorescence scan, primary screen (AID 1107).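 Note: mouse activin A protein probed at 4.33 µg/mL on printed slides; score merges bound-protein fluorescence near 667 nm with spot signal-to-noise.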 The following applies: INHBA, higher = more signal.

Activity calls are given as the source filed them.

Composite z-score and z-score data for 17 compounds are collected here from PubChem BioAssay.

Sequence of Dickkopf-related protein 1 (Homo sapiens) (O94907 whole entry, looked up): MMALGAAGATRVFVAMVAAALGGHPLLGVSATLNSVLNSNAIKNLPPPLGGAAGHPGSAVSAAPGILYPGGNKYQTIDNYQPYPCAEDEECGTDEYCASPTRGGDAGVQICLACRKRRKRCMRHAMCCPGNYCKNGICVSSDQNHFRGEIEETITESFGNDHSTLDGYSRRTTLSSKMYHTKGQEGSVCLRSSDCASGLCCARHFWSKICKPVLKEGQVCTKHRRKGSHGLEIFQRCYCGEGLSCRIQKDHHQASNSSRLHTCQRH
Sequence of Fibroblast growth factor 10 (Homo sapiens) (O15520 whole entry, looked up): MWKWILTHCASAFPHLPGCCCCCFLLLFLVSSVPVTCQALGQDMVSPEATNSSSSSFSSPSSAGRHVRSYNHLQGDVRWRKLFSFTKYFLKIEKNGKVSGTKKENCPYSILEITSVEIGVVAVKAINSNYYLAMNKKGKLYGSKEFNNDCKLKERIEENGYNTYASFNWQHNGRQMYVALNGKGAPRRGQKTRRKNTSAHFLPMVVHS
Sequence of Epidermal growth factor receptor (Homo sapiens) (P00533 whole entry, looked up): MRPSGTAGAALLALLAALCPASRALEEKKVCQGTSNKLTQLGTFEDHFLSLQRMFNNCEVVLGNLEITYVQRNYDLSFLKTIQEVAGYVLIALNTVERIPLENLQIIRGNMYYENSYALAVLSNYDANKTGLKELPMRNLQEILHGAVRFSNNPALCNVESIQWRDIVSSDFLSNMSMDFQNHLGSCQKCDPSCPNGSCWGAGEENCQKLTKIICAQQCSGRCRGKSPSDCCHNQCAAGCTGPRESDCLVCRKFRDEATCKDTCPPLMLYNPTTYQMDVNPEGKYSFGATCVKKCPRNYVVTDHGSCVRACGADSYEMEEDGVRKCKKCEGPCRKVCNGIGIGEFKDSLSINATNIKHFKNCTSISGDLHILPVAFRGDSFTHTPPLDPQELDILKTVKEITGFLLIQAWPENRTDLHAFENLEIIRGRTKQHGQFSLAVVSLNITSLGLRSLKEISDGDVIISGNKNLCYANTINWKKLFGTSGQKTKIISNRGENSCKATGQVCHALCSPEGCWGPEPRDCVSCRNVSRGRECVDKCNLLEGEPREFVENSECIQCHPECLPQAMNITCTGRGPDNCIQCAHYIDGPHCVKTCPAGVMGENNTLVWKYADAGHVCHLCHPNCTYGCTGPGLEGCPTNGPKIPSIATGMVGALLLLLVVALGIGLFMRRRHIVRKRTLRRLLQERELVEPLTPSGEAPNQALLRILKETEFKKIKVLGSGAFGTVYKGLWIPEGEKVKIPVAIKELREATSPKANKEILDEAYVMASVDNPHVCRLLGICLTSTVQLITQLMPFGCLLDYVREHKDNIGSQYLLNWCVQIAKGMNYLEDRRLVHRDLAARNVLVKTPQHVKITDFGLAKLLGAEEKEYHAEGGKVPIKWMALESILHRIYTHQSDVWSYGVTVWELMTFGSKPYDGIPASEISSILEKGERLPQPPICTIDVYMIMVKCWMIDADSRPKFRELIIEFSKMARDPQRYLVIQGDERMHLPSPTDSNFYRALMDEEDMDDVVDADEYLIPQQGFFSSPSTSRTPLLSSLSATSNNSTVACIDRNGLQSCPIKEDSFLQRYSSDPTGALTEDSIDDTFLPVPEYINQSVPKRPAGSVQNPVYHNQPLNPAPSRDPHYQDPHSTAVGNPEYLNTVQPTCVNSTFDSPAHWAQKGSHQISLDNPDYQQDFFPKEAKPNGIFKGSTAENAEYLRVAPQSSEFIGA
Sequence of Follistatin-related protein 3 (Homo sapiens) (O95633 whole entry, looked up): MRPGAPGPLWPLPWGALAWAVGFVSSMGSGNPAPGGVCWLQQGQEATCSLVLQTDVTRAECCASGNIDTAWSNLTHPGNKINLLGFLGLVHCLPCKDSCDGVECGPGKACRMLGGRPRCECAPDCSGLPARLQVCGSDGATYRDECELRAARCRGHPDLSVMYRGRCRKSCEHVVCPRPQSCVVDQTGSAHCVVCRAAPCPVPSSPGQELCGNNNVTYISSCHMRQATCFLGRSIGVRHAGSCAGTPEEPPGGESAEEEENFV

Consider `COCCCNC(=O)[C@@H]1c2ccccc2C(=O)N(Cc2ccccc2OC)[C@H]1c1ccc(CO)cc1`, for which the composite z-score in [1] was 0.342; in [2], -0.257; in test [3] it was 0.287; in test [5] it was 0.621; in [6] it was -0.177; in [7], 0.238. For the same compound, the results for the composite z-score in [8], in test [9] and in test [10] were 0.403, 0.56 and 0.344, respectively. Besides, the z-score in test [4] was -1.06 (inactive).

On to `C#CCN1[C@@H](Cc2ccc(O)cc2)C(=O)O[C@H](Cc2ccccc2)[C@@H]1/C=C/C1CC1`, for which the composite z-score in test [1] was -0.0032; in [2], -0.366; in test [3] it was -0.337; in test [5] it was 0.172; in [6] it was -0.102; in test [7], 0.002. In addition, the composite z-score in test [8] is -0.149; in test [9], 0.0874; in test [10], 0.718. For the same compound, in test [4], the z-score was 1.99 (inactive).

As to `C=CC[C@]1(C(=O)N2CCOCC2)N=C(c2ccc(OCCCO)cc2)O[C@H]1c1ccccc1N=[N+]=[N-]`, the composite z-score in test [1] was determined as 0.945; in [2], 0.779; in test [3], 1.17; in test [5], 0.95; in test [6] it was 1.29; in test [7], 0.23. Further, the composite z-score was 0.673 in test [8], -0.201 in [9] and 1.09 in [10]. Also, the z-score in test [4] was -1.23 (inactive).

As to `C=CCC(OC(C)=O)[C@@H]1[C@@H](N(Cc2ccc(-c3cccc(C(F)(F)F)c3)o2)C(=O)Cc2ccc(OC)cc2)c2cc(OCCCO)ccc2N1C(=O)c1ccc2ccccc2c1` (stereo not given in full), the composite z-score is 0.403 in test [1]; -0.179 in test [2]; 0.577 in test [3]; -0.344 in test [5]; -1.46 in test [6]; -0.488 in [7]. In addition, the composite z-score is 0.195 in [8], -0.298 in test [9] and 1.39 in [10]. Moreover, the z-score in test [4] was -0.814 (inactive).

Regarding `COc1ccc([Si](C)(C)[C@@H]2[C@@H](CC(=O)N3CCC[C@H]3CO)O[C@]3(C(=O)N(Cc4cccc(I)c4)c4ccccc43)[C@H]2C)cc1`, the composite z-score is 0.541 in [1]; 0.0446 in test [2]; 0.0665 in test [3]; 1.05 in test [5]; 1.13 in test [6]; 1.2 in test [7]. Moreover, the composite z-score in test [8] was found to be 1.44; in test [9], 1.92; in test [10], 0.946. In addition, in [4], the z-score is -0.404 (inactive).

Take `CCCCC(=C=CC[C@@H](O)c1cccc(OCCO)c1)C[C@@H](O)c1ccccn1`: the composite z-score is 1.6 in test [1]; -0.132 in test [2]; -0.387 in [3]; 1.06 in [5]; 0.839 in test [6]; -0.181 in test [7]. In addition, the composite z-score in test [8] came to 1.07; in test [9] it was 0.168; in test [10], 0.869. Moreover, the z-score in test [4] is -0.123 (inactive).

In the case of `CC(C)[Si](C#CCCCC#N)(Oc1ccccc1Br)C(C)C`, the composite z-score in test [1] is 0.436; in test [2], -0.288; in test [3], -0.536; in test [5], 0.361; in test [6] it was 0.693; in test [7], 0.216. Also, the figures for the composite z-score in test [8], in [9] and in [10] were 0.58, -0.108 and 0.32, respectively. Besides, the z-score in [4] was -0.542 (inactive).

As for `CCCCN1CC=CC23O[C@@H]4C=CCCOC(=O)C4[C@H]2C(=O)N(CCCCCO)[C@@H]3C1=O` (stereo not given in full), the composite z-score in test [1] is 1.2; in test [2] it was -0.359; in [3] it was 0.413; in test [5], -1.1; in test [6], -0.649; in test [7], -0.95. Also, the composite z-score in test [8] is -1.15; in [9], -0.787; in test [10] it was 0.26. The z-score in test [4] was -0.268 (inactive).

For the compound `O=c1cccc(-c2ccccc2Cl)o1`, the composite z-score in [1] is -0.462; in test [2] it was -0.0639; in test [3], -0.456; in test [5] it was 0.425; in test [6] it was 0.0083; in [7] it was 0.0031. Further, the composite z-score in test [8] was -0.0893; in test [9], 0.157; in test [10], 0.747. Besides, the z-score in [4] was 0.477 (inactive).

On to `O=C1[C@H]2C=C(Br)[C@H](C[C@@H]2OCCCCCCO)[C@@]12CO2`, for which the composite z-score in test [1] is 1.21; in test [2], -0.142; in [3] it was -0.0272; in [5], -0.117; in test [6] it was -0.363; in test [7], -0.0491. Moreover, the composite z-score in test [8] was -0.154; in [9], -0.0712; in test [10] it was 1.61. In addition, the z-score in test [4] is 0.428 (inactive).

With `C[N+](C)(C)CCCC[C@@H]1NC(=O)[C@@H]2C[C@H](C(=O)NCCCCCN)[C@H](c3ccc(O)cc3)N2C1=O`, the composite z-score is 1.55 in test [1]; 1.16 in test [2]; 0.808 in test [3]; 1.42 in test [5]; 1.29 in test [6]; 0.024 in test [7]. Further, the values for the composite z-score in test [8], in test [9] and in test [10] were 0.878, 0.308 and 0.199, respectively. In addition, in [4], the z-score is -1.1 (inactive).

Turning to `C=CC1c2cc(O)c(OC)cc2CCN1Cc1cccc(OC(F)(F)F)c1` (stereo not given), the composite z-score in test [1] is -0.128; in test [2], -0.0819; in test [3], 0.516; in [5] it was -0.438; in [6] it was -0.765; in test [7], -0.417. Further, the composite z-score was 0.0396 in test [8], -0.0102 in test [9] and 1.64 in [10]. Besides, the z-score in [4] was -0.918 (inactive).

On to `CCCNC(=O)[C@@]1(Sc2ccc(C)cc2)CC(=O)N(Cc2ccccc2C(F)(F)F)[C@@H]1c1ccc(CO)cc1I`, for which the composite z-score is 1.53 in test [1]; 0.277 in test [2]; 0.726 in [3]; 0.441 in test [5]; 0.119 in test [6]; -0.293 in test [7]. Besides, the composite z-score in [8] came out at 1.01; in test [9], 0.262; in [10] it was 1.24. For the same compound, in test [4], the z-score is -1.6 (inactive).

Turning to `COCCCNC(=O)[C@@H]1c2ccccc2C(=O)N(Cc2ccccc2)[C@H]1c1ccc(CO)cc1`, the composite z-score in test [1] was 0.698; in test [2] it was 0.698; in test [3] it was 0.655; in [5], 0.223; in [6] it was 0.437; in [7], 0.851. In addition, the composite z-score in [8] amounted to 0.197; in test [9], 0.549; in test [10], 0.353. Besides, in test [4], the z-score is -0.403 (inactive).

In the case of `CC[C@@H]1C=C(C(=O)O)[C@H](c2ccc(C)cc2)N1S(=O)(=O)c1ccc(C)cc1`, the composite z-score in test [1] is 0.66; in test [2], 0.0882; in test [3], 0.335; in test [5] it was 0.227; in test [6] it was 0.745; in test [7], -0.0708. Besides, the composite z-score in [8] was 0.534; in test [9] it was -0.357; in test [10], 0.236. Besides, in test [4], the z-score is 0.243 (inactive).

For `COc1cc2c(cc1O)C=[N+](Cc1cc3c(cc1Br)OCO3)CC2`, the composite z-score was 1.73 in test [1]; 0.0055 in test [2]; 0.591 in test [3]; -0.445 in [5]; -1.06 in test [6]; -0.486 in test [7]. In addition, the results for the composite z-score in [8], in test [9] and in test [10] were -1.04, -1.05 and 0.655, respectively. For the same compound, the z-score in test [4] is -0.244 (inactive).

As for `NC(=O)NCC#Cc1ccc2c(c1)[C@]1(C(=O)N2)[C@H](C(=O)O)[C@H]2C(=O)O[C@H](c3ccccc3)[C@H](c3ccccc3)N2[C@@H]1c1ccc(O)cc1`, the composite z-score was 0.783 in test [1]; 1.18 in test [2]; 1.24 in test [3]; 0.295 in [5]; -0.576 in test [6]; -0.16 in test [7]. For the same compound, the composite z-score worked out at 1.28 in test [8], 0.181 in test [9] and 1.25 in [10]. Further, in test [4], the z-score is 0.72 (inactive).
